The values that follow come from PubChem BioAssay (EPA / NIEHS).

SMILES strings stand for the structures. Inconclusive results are not listed. Activity calls are given as the source filed them. Rule for the calls, unless noted: active = hit-call score of the fitted dose curve at least 0.9, where 1 is the maximum; inconclusive = response in the unintended direction; inactive = score below 0.9.

Assay [1] in a line: CEETOX_H295R_MTT_cell_viability: Viability Assessment in the CeeTox HT-H295R MTT Assay (AID 2283718; active = hit-call score of the fitted dose curve at least 0.9, where 1 is the maximum; inactive = score below 0.9;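 for AC50: curve fitted both ways so AC50 may mark viability loss or gain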). The essentials:
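H295R cells prestimulated 48 h with 10 uM forskolin, then exposed 48 h to test chemical (0.1% DMSO final). Viability by MTT (0.5 mg/ml, 4 h, 37 C), absorbance 570/650 nm; percent change versus DMSO, bidirectional fit.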

The nature of assay [2]: ACEA_AR_antagonist_AUC_viability: ACEA Biosciences xCELLigence Real-Time Cell Analysis on Androgen Receptor Antagonism for Viability (AID 2283776).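 Note: area under impedance growth curve at 80 h after dosing as viability; hits lower the growth signal relative to DMSO meaning cytotoxicity.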 An outline of the steps:
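22Rv1 human prostate cancer cells were seeded on electrode plates, monitored overnight, then exposed to eight 1:4 dilutions from 100 uM final. Impedance-based growth kinetics at 80 h gave an AUC viability endpoint normalized to DMSO.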

Assay [3] in a line: ACEA_ER_AUC_viability: ACEA Biosciences xCELLigence Real-Time Cell Analysis on Estrogen Receptor Agonism for Viability (AID 2283782).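 Note: hit means loss of impedance signal meaning reduced cell growth or viability.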 The essentials:
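Continuous-exposure impedance cell analysis uses T-47D cells in charcoal-stripped serum, eight 1:4 dilutions topping at 100 uM final, biological duplicate. Area under the growth curve at 80 h is fitted against DMSO baseline.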

In assay [4] the target is Luciferin 4-monooxygenase (Photinus pyralis) (UniProt P08659). The experiment in a line: CCTE_Simmons_QuantiLum_inhib_2: CCTE's Firefly Luciferase Inhibition Assay, Simmons Lab (AID 2283767).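 For AC50: potency for inhibitors that lower luciferase luminescence relative to DMSO.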 An outline of the steps: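 Eight-point titrations of each chemical, 5 nM–87.5 uM final in 0.5% DMSO, were run in three biological replicates against recombinant luciferase for 30 min at 37C. Bioluminescence signal loss, read on reagent injection, gave the inhibition endpoint.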
Luciferin 4-monooxygenase (Photinus pyralis), sequence (P08659 whole entry, looked up): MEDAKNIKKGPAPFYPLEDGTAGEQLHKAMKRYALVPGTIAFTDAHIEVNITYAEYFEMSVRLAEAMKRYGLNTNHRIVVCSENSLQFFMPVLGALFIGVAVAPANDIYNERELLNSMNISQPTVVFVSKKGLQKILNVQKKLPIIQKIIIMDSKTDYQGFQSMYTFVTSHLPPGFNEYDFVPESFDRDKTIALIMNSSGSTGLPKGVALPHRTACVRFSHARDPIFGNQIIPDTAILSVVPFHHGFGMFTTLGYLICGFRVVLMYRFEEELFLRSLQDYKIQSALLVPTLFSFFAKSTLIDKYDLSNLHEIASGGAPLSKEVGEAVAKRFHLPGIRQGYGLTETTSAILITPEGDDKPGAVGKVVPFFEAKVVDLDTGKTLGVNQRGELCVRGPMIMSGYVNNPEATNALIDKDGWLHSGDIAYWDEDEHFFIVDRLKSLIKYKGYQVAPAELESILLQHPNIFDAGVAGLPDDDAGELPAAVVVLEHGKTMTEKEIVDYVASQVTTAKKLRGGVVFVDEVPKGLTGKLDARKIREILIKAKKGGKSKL

A short description of assay [5]: ACEA_AR_agonist_AUC_viability: ACEA Biosciences xCELLigence Real-Time Cell Analysis on Androgen Receptor Agonism for Viability (AID 2283775).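 For AC50: viability read 80 hours after compound addition.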 The essentials: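 Viability endpoint from xCELLigence impedance in 22Rv1 prostate cells at 80 h. Eight-point series, 100 uM maximum final.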
Assay [6] concerns the target AR (gene 367) (UniProt P10275). Kind of assay: ACEA_AR_antagonist_80hr: ACEA Biosciences xCELLigence Real-Time Cell Analysis on Androgen Receptor Antagonism for Proliferation (AID 2283787).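 Note: hits lower the impedance growth signal relative to DMSO.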 An outline of the steps: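 Using 22Rv1 cells held in assay medium, we dosed compounds (100 uM maximum final, 1:4 serial, eight points, 0.5% DMSO at top) and recorded cell-electrode impedance; the 80 hr timepoint was analyzed against DMSO.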

The nature of assay [7]: STM_H9_OrnithineISnorm_perc: Stemina devTOX quickPredict H9 human embryonic stem cell (hESC)-based Assay for Ornithine (ORN) Metabolite Biomarker, Normalized (AID 2283712; active = hit-call score of the fitted dose curve at least 0.9, where 1 is the maximum; inactive = score below 0.9;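 note: ornithine released into spent medium during last day measured by mass spectrometry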). An outline of the steps: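 Metabolite endpoint from spent media of pluripotent H9 cells treated 72 h with daily re-feeding; ornithine measured by UPLC-HRMS against its 13C spike-in and referenced to the median 0.1% DMSO vehicle response.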

Assay [8] is described as follows: STM_H9_CystineISnorm_perc: Stemina devTOX quickPredict H9 human embryonic stem cell (hESC)-based Assay for Cystine (CYSS) Metabolite Biomarker, Normalized (AID 2283713; active = hit-call score of the fitted dose curve at least 0.9, where 1 is the maximum; inactive = score below 0.9). The essentials: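 Normalized cystine level in conditioned medium from the final 24h of a 72h treatment of pluripotent H9 cells (daily media and compound renewal). Quantified by UPLC-HRMS with C13-labeled internal standard; scaled to median of 0.1% DMSO vehicle wells.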

Assay [9] is described as follows: STM_H9_OrnCyssISnorm_ratio: Stemina devTOX quickPredict H9 human embryonic stem cell (hESC)-based Assay for Ornithine (ORN):Cystine (CYSS) Ratio (AID 2283714). An outline of the steps: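 H9 hESC, 72h, q24h re-dose; last-day media → acetonitrile deproteinization → UPLC-HRMS. ORN:CYSS ratio from isotope-normalized EIC areas, vs 0.1% DMSO; MTX references on each plate.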

A short description of assay [10]: Tanguay_ZF_120hpf_ActivityScore_legacy: (Legacy) Oregon State University Tanguay Lab 120 Hour Post-fertilization zebrafish Assay Score for Activity (AID 2283742). An outline of the steps: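 In this whole-embryo screen, dechorionated zebrafish were exposed from 6 hpf until 120 hpf at 28C under a 0.64% DMSO vehicle. Developmental malformations and death were recorded by brightfield microscopy as binary endpoints.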

Assay [11] is described as follows: STM_H9_NormalizedViability: Cytotoxicity Assessment at 120 hours in the Stemina devTOX quickPredict H9 human embryonic stem cell (hESC)-based Assay (AID 2283784). An outline of the steps: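 Here, H9 cells received test compound with daily medium renewal. Each plate included methotrexate references (1uM, 5 nM), 0.1% DMSO and media blanks; CellTiter-Fluor RFU was normalized to DMSO.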

AR (gene 367), sequence (P10275 whole entry, looked up): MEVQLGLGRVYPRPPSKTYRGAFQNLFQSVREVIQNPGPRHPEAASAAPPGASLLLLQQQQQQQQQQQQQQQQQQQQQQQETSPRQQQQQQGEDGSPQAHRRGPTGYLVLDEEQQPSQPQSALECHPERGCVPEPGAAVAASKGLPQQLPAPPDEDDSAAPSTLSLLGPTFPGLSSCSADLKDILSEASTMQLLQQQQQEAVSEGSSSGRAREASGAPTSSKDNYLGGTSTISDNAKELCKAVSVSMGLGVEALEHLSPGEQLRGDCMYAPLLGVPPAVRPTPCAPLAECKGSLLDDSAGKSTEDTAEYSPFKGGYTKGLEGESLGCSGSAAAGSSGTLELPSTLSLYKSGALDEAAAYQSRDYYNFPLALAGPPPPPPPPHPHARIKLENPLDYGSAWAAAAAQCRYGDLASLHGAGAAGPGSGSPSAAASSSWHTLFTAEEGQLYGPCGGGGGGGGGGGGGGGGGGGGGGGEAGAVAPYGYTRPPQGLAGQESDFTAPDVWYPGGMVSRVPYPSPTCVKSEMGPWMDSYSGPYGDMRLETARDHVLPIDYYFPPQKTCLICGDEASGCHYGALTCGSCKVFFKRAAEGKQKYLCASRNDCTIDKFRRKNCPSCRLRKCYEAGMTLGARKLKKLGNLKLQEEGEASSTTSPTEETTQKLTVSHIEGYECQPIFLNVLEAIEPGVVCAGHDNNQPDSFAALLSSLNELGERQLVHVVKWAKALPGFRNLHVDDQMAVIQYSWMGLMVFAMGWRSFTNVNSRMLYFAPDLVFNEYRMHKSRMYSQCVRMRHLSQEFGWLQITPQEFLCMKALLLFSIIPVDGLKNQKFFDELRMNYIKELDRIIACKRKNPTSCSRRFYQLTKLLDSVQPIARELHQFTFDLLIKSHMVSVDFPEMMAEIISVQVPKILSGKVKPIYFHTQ

One may read the AC50 as the midpoint of the concentration-response curve, whichever way the signal moves. Turning to `C=C[Si]1(C)O[Si](C)(C=C)O[Si](C)(C=C)O[Si](C)(C=C)O1` (stereo not drawn), the outcome in [1] and in [2] was inactive. In addition, the AC50 in [3] is 88 µM (active).

For `O=C(Nc1ccc2c(O)c(N=Nc3ccc(N=Nc4ccc(S(=O)(=O)O)cc4)cc3)c(S(=O)(=O)O)cc2c1)c1ccccc1`, the compound was called inactive in assay [1], in assay [5] and in assay [3]. The AC50 in assay [4] is 20.7 µM (active).

As for `COc1ccc(CCN2CCC(Nc3nc4ccccc4n3Cc3ccc(F)cc3)CC2)cc1`, in assay [1], the compound was called inactive.

Regarding `Nc1ccc(N)c2c1C(=O)c1ccccc1C2=O`, the compound was classed as inactive in [1] and in assay [3]. For the same compound, the AC50 is 9.05 µM (active) in [5], 12.7 µM (active) in [2] and 16.6 µM (active) in assay [6].

Turning to `Cc1cc(=O)oc2cc(N(C)C)ccc12`, the result in [1], in assay [5] and in assay [3] was inactive. In addition, the AC50 in assay [2] is 0.177 µM (active).

As for `O=c1c(O)c(-c2ccc(O)cc2)oc2cc(O)cc(O)c12`, the AC50 is 34.3 µM (active) in [4] and 4.77 µM (active) in [2]. In assay [5], the compound was called inactive.

As for `CS(=O)(=O)OCCCCOS(C)(=O)=O`, the half-maximal activity concentration (AC50) in assay [7] is 36.3 µM (active); in assay [8] it was 5.25 µM (active); in [9], 31.2 µM (active); in assay [11], 23.6 µM (active). Also, the compound was called inactive in assay [10], in assay [4], in assay [5], in assay [2] and in [3].

On to `CC(C)(C)CC(C)(C)c1ccc(OCCOCC[N+](C)(C)Cc2ccccc2)cc1`, for which the result in [1] was inactive.

On to `Cc1cc(S(=O)(=O)O)ccc1N=Nc1c(O)ccc2ccccc12`, for which the AC50 in [4] is 27.8 µM (active). Moreover, the compound was classed as inactive in assay [5].

Consider `CCCCCCCCN1CCCC1=O`, for which, in [1], the AC50 was 0.882 µM (active).

Take `CC(CN=Cc1ccccc1O)N=Cc1ccccc1O` (stereo not drawn): the values for the AC50 in [1], in assay [5] and in assay [2] were 2.57 µM (active), 6.64 µM (active) and 4.63 µM (active), respectively. Moreover, the compound was classed as inactive in assay [4].

Regarding `CCCCCCCCc1ccc(S(=O)(=O)O)cc1`, the compound was classed as inactive in [4], in assay [5], in assay [2] and in assay [3].

Turning to `CCc1cc(C(C)(C)C)c(O)c(C(C)(C)C)c1`, the result in [1], in assay [4], in assay [5] and in assay [2] was inactive. The AC50 in assay [3] was 81.8 µM (active).

Turning to `O=C(O)c1ccc(O)cc1`, the compound was called inactive in [4], in [5], in assay [2] and in assay [3].

For `O=C1c2ccccc2C(=O)c2c(O)ccc(O)c21`, in [9], the AC50 was 10 µM (active). The outcome in assay [3] was inactive.

For the compound `BrCc1cccc(Oc2ccccc2)c1`, the result in assay [1], in [5], in assay [2], in assay [3] and in assay [6] was inactive.

With `COCCc1ccc(OCC(O)CNC(C)C)cc1` (stereo not drawn), the outcome in assay [1] was inactive.
